ChEMBL document CHEMBL4513216, “Probing the Open Global Health Chemical Diversity Library for Multistage-Active Starting Points for Next-Generation Antimalarials” (ACS Infect Dis, 2020)
Among all 69,000 compounds or so, about 8,600 (12%) showed an effect of 50% or more. What follows is part of a selection rich in strong results, with near analogues and random picks from the rest.

Each compound was assayed on Plasmodium berghei (assay: Screen against P. berghei liver stage (PbLuc), transformed with Luciferase, at 10uM). Conditions: tested at 10 uM.
Assay type: functional, HepG2

Row | Structure (SMILES) | INHIBITION [%]
1 | Cc1nc(Nc2cnccn2)cc(C2CCCN2C2CCOCC2)n1 (configuration not stated) | 25.6
2 | CC(C)(O)CCc1ccc(C(=O)N2CCN(CC3CCCC3)CC2)cc1 | 26.6
3 | O=C(c1ccc2nccn2c1)N1CCCC1c1noc(C2CC2)n1 (configuration not stated) | 52.3
4 | Cc1ccc(-c2nc(CNC3CCc4ncnn4C3)co2)cc1 (configuration not stated) | 12.7
5 | COCCOc1ccc(NC(=O)C2CC(=O)N(CC3CC3)C2)cn1 (configuration not stated) | 4.71
6 | Cc1nc(-c2ccc(Cl)s2)sc1C(=O)NC(C)(C)C(N)=O | -39.95
7 | COC[C@@H]1CCCN1C(=O)CCc1c(C)nn(C)c1C | 8.7
8 | CCNc1nc2cn(-c3ccc(OC(F)(F)F)cc3)c(=O)c-2c[nH]1 | 45.6
9 | CC(C)CN1CCC2(CCN(CC3CC3)CC2)C1=O | -7.24
10 | Cc1cc(F)ccc1-c1ccccc1CC1CNCCNC1=O (configuration not stated) | 71.2
11 | Cc1cncc(C(=O)N2CCO[C@H]3[C@H](OCCN(C)C)CC[C@@H]32)c1 | 14.5
12 | CC1(c2ncc(CN3CCN(c4ncccn4)CC3)cn2)CCCCO1 (configuration not stated) | 23.15
13 | CN1[C@H](CN2CCCC2)C[C@@H]2CN(C(=O)c3cnccn3)CC[C@@H]21 | 18.6
14 | CC(C)CS(=O)(=O)CC(=O)N1CCCC1c1noc(C2CC2)n1 (configuration not stated) | 29
15 | CN(Cc1ccno1)C(=O)c1cccc(CC2CCNCC2)c1 | 70.4
16 | Cc1noc(OCCOc2ccc(C#N)cc2)n1 | 18.6
17 | CN(C)c1ncnc2c1CCN(S(=O)(=O)c1ccccc1C(F)(F)F)C2 | 30.3
18 | N#Cc1cc(C#N)c(SCC(=O)Nc2ccc(F)cc2)nc1N | 35.1
19 | O=C(NC1CCCCC1)N1CCC(n2cc(-c3ccccn3)nn2)CC1 | 83.5
20 | CCC(=O)Nc1cc(Br)cnc1OCC(F)(F)F | 67.1
21 | NCC1CN(C(=O)c2cccc(-n3cccn3)c2)CCO1 (configuration not stated) | 40.5
22 | CCOC(=O)[C@]12CCCN(Cc3cccs3)C[C@H]1CN(C(C)=O)C2 | 51.4
23 | CN(CC(=O)N1CCC(COc2ccccc2)CC1)c1cnccn1 | -16.295
24 | CN(C)C(=O)CN1CCC(c2nnc(Cn3cccn3)n2C2CC2)CC1 | 16.3
25 | Cc1noc(C)c1CC(=O)N1CCN(Cc2cscn2)CC1 | 27.94
26 | Cc1cc(C)c(CNC(=O)N2CCN(c3ccncc3)CC2)c(=O)[nH]1 | -21.45

Row | Structure (SMILES) | INHIBITION [%]
27 | CN(C)CC1(O)CCCN(C(=O)Cc2ccc(Cl)c(Cl)c2)C1 (configuration not stated) | 52.2
28 | Cn1cc(C(=O)N[C@H]2CN(Cc3nccs3)[C@@H]3CCCO[C@H]23)cn1 | -8.94
29 | Cc1ccc(CN2CCC(F)(F)C3(CCN(c4cnccn4)C3)C2)o1 (configuration not stated) | 35.1
30 | COc1ccccc1Oc1ncccc1CNC(=O)C1COC(=O)N1 (configuration not stated) | 41.3
31 | Cc1cccc(C(C(=O)NCc2cc(C)[nH]n2)N(C)C)c1 (configuration not stated) | 3.69
32 | CCNC(=O)NC(=O)CNC(C)(C)c1ccc2c(c1)OCO2 | -12.2
33 | COc1cc(CNCC(O)c2ccccc2F)cc2c1OCO2 (configuration not stated) | -9.37
34 | Cc1nc(CN2CCC23CCN(Cc2ccco2)CC3)cs1 | 49.4
35 | Cc1ccc(C(CNCc2ccncc2)N2CCOCC2)s1 (configuration not stated) | -33.2
36 | CCN(CC)C(=O)CNC(=O)N1CCC(c2ccccc2)C1 (configuration not stated) | 43.7
37 | CC(=O)N(C)Cc1cncc(C2CCCN2C2CCOCC2)n1 (configuration not stated) | 15.925
38 | Cc1ccc(C(CNCc2ccc(C#N)cc2)N2CCOCC2)s1 (configuration not stated) | 69.7
39 | COC(=O)CC1CSCCN1C(=O)CCc1c(C)nn(C)c1C (configuration not stated) | 19.8
40 | CCOCC(=O)N1CCOCC2(CCN(c3ncccn3)C2)C1 (configuration not stated) | 14.5
41 | NC(=O)c1c(NC(=O)C2CCCO2)sc2c1CCc1ccccc1-2 (configuration not stated) | -57.9
42 | CCC1CCCCN1C(=O)CCn1cnc2sccc2c1=O (configuration not stated) | 25.4
43 | CCOC(=O)[C@]12CCCN(Cc3cccs3)C[C@H]1CN(CC(C)C)C2 | 60.3
44 | CCN1CCC2(C1)CN(S(=O)(=O)c1cn(C)cn1)C2 | 65.7
45 | CCCC(=O)Nc1cccc(C(=O)N(C)CCCC2CCCO2)c1 (configuration not stated) | 33.7
46 | Cc1nn(C)c2c(NCc3ccccn3)ncnc12 | 42.1
47 | Cc1nc(C2CCN(c3ccccc3)CC2)no1 | 32.8
48 | O=S1(=O)NC2(CCCN(Cc3ccc(Cl)cc3)C2)COc2ccccc21 (configuration not stated) | 27.5
49 | Cc1ccc(C(=O)NCc2ccc(N3CCCC(C(N)=O)C3)cc2)o1 (configuration not stated) | 29.7
50 | C[C@H]1CN(C(=O)N(C)C)C[C@@]12CCN(c1ccsc1)C2=O | 36.9
51 | CCn1c(C2CCCNC2)nn(CCn2cncn2)c1=O (configuration not stated) | -7.13
52 | Cc1ccc(C2CCCCCN2Cc2cn(C)nc2C)s1 (configuration not stated) | 27.6

Row | Structure (SMILES) | INHIBITION [%]
53 | NC(=O)C(NC1CCN(CC2CCCCC2)CC1)c1ccc(F)cc1 (configuration not stated) | -55.1
54 | CCc1nncn1CCNC(=O)N1CCN(Cc2ccccc2)CC1 | 35.3
55 | CCN(C)S(=O)(=O)N1CCCC(c2nc(-c3ccccc3)c[nH]2)C1 (configuration not stated) | 89.1
56 | N#CC1(c2ccccc2)CCN(C(=O)C2CCCN(CC(N)=O)C2)CC1 (configuration not stated) | 61
57 | CC(C)N1CCC2(CCNCC2)C1=O | -25.8
58 | Cc1nn(C)cc1CN(C)c1nccc(-c2cn(C)nc2C)n1 | 28
59 | Cc1cnc(N2CCC3(CC2)CN(Cc2cccs2)CCO3)nc1 | 58.3
60 | O=C(c1cnc2ccc(F)cc2c1NCc1ccco1)N1CCCC1 | 37.2
61 | N#Cc1ccc(Cl)cc1N1CCC(OC2CCOCC2)CC1 | 35.2
62 | Cc1cc(NCCNS(=O)(=O)c2cccc(Cl)c2)nc(C)n1 | 24.7
63 | COc1ccc(CNCc2cc(Br)c3c(c2)OCO3)cc1 | 74.7
64 | COCc1cc(NCc2ccccc2-n2cncn2)ncn1 | 15.7
65 | Cc1ccc(C(CNCc2cnn(C(C)C)c2)N2CCOCC2)s1 (configuration not stated) | -48.2
66 | Cn1cnc(S(=O)(=O)N2CC3(CCN(c4ccccc4)C3)C2)c1 | 53
67 | Cc1cc(O)nc(C2CCCN(CCO)C2)n1 (configuration not stated) | -0.232
68 | CCOC(=O)[C@]12CCCN(Cc3nccs3)C[C@H]1CN(S(C)(=O)=O)C2 | 5.96
69 | COCCCC1(C(=O)O)CCCN(Cc2cc3c(cc2C)OCCO3)C1 (configuration not stated) | -31.4
70 | CCN(CC)CC1CN(Cc2cccc(C#N)c2)Cc2nccn2C1 (configuration not stated) | -16.9
71 | CCC(NC(=O)c1c(C(=O)O)cnn1C)c1ccc(C)cc1C (configuration not stated) | 15.9
72 | CCn1ncc(CN2CCc3c(nc(-c4cccnc4)[nH]c3=O)C2)c1C | 23.3
73 | CC(O)c1cccc(N2CCC3(CCC(=O)N(C4CCCC4)C3)CC2)n1 (configuration not stated) | -9.31
74 | CCCC1(CO)CCCN(c2ncccc2F)C1 (configuration not stated) | -29.9
75 | Cc1cc(C)n(CC2CCCN2C(=O)c2ccc(N(C)C)nn2)n1 (configuration not stated) | 38.8
76 | CN(C)C1(CNC(=O)c2c(O)cc(Cl)cc2Cl)CCOCC1 | 54.8
77 | CC(C)CCNC(=O)Cc1cnc(-n2cccc2)s1 | 37.4
